The source of these data is PubChem BioAssay (NCI).

Compounds without any hit were thinned out: in the full panel of roughly 83,000, 20% have a hit.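 Interpretation: 100, growth as untreated; towards 0, rising growth inhibition; 0, no net growth; 0 to -100, cell death. Compounds scoring below 10 were considered active.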 Values without a mark were called inactive. Activity calls are given as the source filed them.

Holding throughout (experiment): NCI-60 one-dose screen, 48 h (100 = growth as untreated, 0 = no growth, -100 = all killed)
Holding throughout (conditions): 10 µM unless noted

Assay [1] has as its system NCI/ADR-RES ovarian.
Assay [2] deals with T-47D breast.
Assay [3] has as its system BT-549 breast.
Assay [4] concerns MDA-MB-435 melanoma.
For assay [5], the system named is SW-620 colon.
Assay [6] relates to MCF7 breast.
Assay [7] relates to HCT-116 colon.
The subject of assay [8] is HCC-2998 colon.
For assay [9], the system named is KM12 colon.

Turning to `CN1C(=O)C(=Cc2cn(Cc3ccccc3)c3ccccc23)C(=O)N(C)C1=O`, the growth was 89% in assay [1]; 42.8% in [2]; 88.9% in assay [3]; 102% in [4]; 79.7% in assay [5]; 64% in [6]. The growth is 71% in assay [7], 81.8% in assay [8] and 102% in [9].
`O=[N+]([O-])c1cc([N+](=O)[O-])c(Nn2c3ccccc3c3ccccc32)c([N+](=O)[O-])c1`: the growth is 7.52% (active) in assay [1]; -17.3% (active) in assay [2]; -27.4% (active) in [3]; 0.936% (active) in assay [4]; 11.1% in assay [5]; 2.34% (active) in assay [6]. The growth is -10.1% (active) in assay [7], 1.54% (active) in [8] and 4.34% (active) in assay [9].
Consider `COc1cc(C=Nc2cccc(Br)c2)ccc1N(CCCl)CCCl`, for which the growth was 80.7% in [1]; 91.3% in [2]; 85.5% in [3]; 103% in assay [4]; 74.5% in assay [5]; 66.6% in assay [6]. Moreover, the growth was 87% in [7], 60.1% in assay [8] and 40.6% in assay [9].
Regarding `C#Cc1ccc2c(c1)C(c1ccccc1F)=NCC(=O)N2C`, the growth in assay [1] is 16.6%; in assay [2], 40.9%; in assay [3] it was 47.2%; in assay [4], 10.2%; in [5], 30.3%; in assay [6], 19.7%. Moreover, the growth is 17.3% in assay [7], 65.2% in [8] and 27.8% in assay [9].
As for `CC[C@H](C)[C@H](NC(=O)[C@H]1CCCCN1C)C(=O)N(C)[C@H](C[C@@H](OC(C)=O)c1cccc(C(=O)N[C@@H](Cc2ccccc2)C[C@H](C)C(=O)O)n1)C(C)C`, the growth in assay [1] was 15.6%; in assay [2], 66.8%; in assay [3] it was -18.7% (active); in [4], -48.8% (active); in assay [5], 28.3%; in assay [6], 14.7%. The growth in [7] was -0.292% (active); in assay [8], 17.1%; in assay [9] it was -6.52% (active).
With `COC(=O)[C@@H](C)C[C@H](Cc1ccccc1)NC(=O)c1csc([C@@H](C[C@H](C(C)C)N(C)C(=O)[C@@H](NC(=O)C23CC(NC(C)=O)(C2)C3)C2CC2)OC(C)=O)n1`, the growth in [1] is 97.8%; in assay [2] it was 62.7%; in assay [3], 51.5%; in assay [4], -16.5% (active); in assay [5], 41.3%; in assay [6], 18.9%. Besides, the growth was 20.6% in [7], 49.3% in assay [8] and 28% in assay [9].
As for `COc1ccc(/C=C\c2cc(OC)c(OC)c(OC)c2)c(NS(=O)(=O)c2ccc(F)cc2)c1O`, the growth in assay [1] is 2.13% (active); in assay [2], 103%; in assay [3], 24%; in [4], -34.9% (active); in assay [5] it was 21.1%; in [6], 9.22% (active). For the same compound, the values for the growth in assay [7], in [8] and in [9] were 7.7% (active), 14.9% and 1.13% (active), respectively.
Turning to `CC(=O)O[C@H]1C(=O)[C@@]2(C)[C@H]([C@H](OC(=O)c3ccccc3)[C@]3(O)C[C@H](OC(=O)[C@H](OC(=O)OCC4COC(C)(C)O4)[C@@H](NC(=O)c4ccccc4)c4ccccc4)C(C)=C1C3(C)C)[C@]1(OC(C)=O)CO[C@@H]1C[C@@H]2O` (some centres not stated), the growth was 91.4% in assay [1]; 40.7% in assay [2]; 38.2% in [3]; -49.6% (active) in [4]; 38.7% in assay [5]; 18.9% in [6]. Further, the growth in [7] was 19.2%; in [8], 39.9%; in assay [9] it was 18.7%.
Regarding `CC(=O)O[C@H]1CC[C@@]2(C)C(=CC[C@H]3[C@@H]4C[C@@H](N5CC5)[C@H](C(C)=O)[C@@]4(C)CC[C@@H]32)C1`, the growth in assay [1] is 92.9%; in assay [2], 88.3%; in [3], 100%; in assay [4], 99.9%; in assay [5], 89.6%; in assay [6] it was 72.8%. In addition, the growth in assay [7] was 85.9%; in assay [8], 106%; in assay [9] it was 106%.
For `O=C(CN1CCN(C(=O)c2ccco2)CC1)Nc1ccc(Cl)cc1C(=O)c1ccccc1Cl`, the growth was 83.4% in [1]; 64.3% in [2]; 101% in assay [3]; 118% in assay [4]; 86.8% in assay [5]; 84.9% in [6]. The growth in assay [7] was 86.8%; in assay [8], 97.4%; in [9] it was 89.1%.
For `C#C[C@]1(OC(=O)CCCCCC)CC[C@H]2[C@@H]3CCC4=CC(=O)CC[C@@H]4[C@H]3CC[C@@]21C`, the growth in assay [1] was 40.3%; in assay [2], 37.8%; in assay [3], 34.1%; in [4], 18.3%; in assay [5] it was 28.1%; in assay [6], 76%. For the same compound, the figures for the growth in assay [7], in assay [8] and in assay [9] were 12%, 49.9% and 29.2%, respectively.
As to `CCN(CC)c1ccc2c(c1)OC(N)=C(C#N)C2c1cc(OC)c2c(c1)OCO2` (configuration not stated), the growth in assay [1] was -5.05% (active); in assay [2] it was 57.1%; in [3], 16.6%; in [4], -13% (active); in assay [5], 20.6%; in [6], 14.4%. Moreover, the growth in assay [7] is -8.55% (active); in assay [8], -3.32% (active); in assay [9], 2.07% (active).
For the compound `CCN(CC)CCOC(=O)C(OC(C)C)(c1ccccc1)c1ccccc1`, the growth in assay [1] is 100%; in assay [2], 93.8%; in [3], 96.6%; in assay [4], 103%; in assay [5] it was 91.5%; in assay [6], 95.3%. The growth in assay [7] is 78.4%; in [8] it was 108%; in [9], 101%.
